# Where a name gives a salt, the structure may show the parent alone. ± gives the standard deviation of the averaged measurements.
# Experiments:
# Assay in all cases: growth (OD600 after 10 h); higher = more growth (less inhibition)
# [1] = system: E. coli TESEC Alr+ wild-type control; details: compound 0.1 mM; raw OD600 reference: median of DMSO wells 0.241, cell-free background 0.041
# Procedure: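 TESEC Mtb Alr E. coli, or the Alr+ wild-type control, in 384-well plates with Prestwick library compounds at 0.1 mM and 1% DMSO, across arabinose induction levels of 1E3 to 1E7 nM. Growth is read as OD600 after 10 h at 37 °C in triplicate biological replicates.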
# [2] = system: E. coli TESEC Mtb Asd; details: compound 0.1 mM
# Procedure: (§1)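 TESEC E. coli strains in which the native enzyme is deleted and replaced by arabinose-inducible Mtb Asd, DapB, CysH or TrpD, each grown in its selective medium. Strains were screened against the Prestwick library at 0.1 mM and 1% DMSO in 384-well format at low and high arabinose induction. Growth is read as OD600 after 10 h in triplicate.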
# [3] = system: E. coli TESEC Alr+ wild-type control; details: compound 0.1 mM; raw OD600 reference: median of DMSO wells 0.49, cell-free background 0.052
# Procedure: (§2)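 TESEC Mtb Alr E. coli (ΔaraC ΔtolC ΔentC Δalr ΔdadX, arabinose-inducible Mtb Alr) or the Alr+ wild-type control strain, grown in defined M9-fructose medium without D-alanine in 96-well plates with Prestwick library compounds at 0.1 mM and 1% DMSO. Low Alr induction is 0.1 µM arabinose and high induction is 10 mM arabinose.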
# [4] = system: E. coli TESEC Mtb Alr; details: compound 0.1 mM
# Procedure: as §2
# [5] = system: E. coli TESEC Mtb DapB; details: compound 0.1 mM
# Procedure: as §1
# [6] = arabinose induction (level): High, raw OD600 reference: median of DMSO wells 0.331, cell-free background 0.041
# [7] = arabinose induction (level): Low, raw OD600 reference: median of DMSO wells 0.417, cell-free background 0.041
# [8] = arabinose 100 nM, raw OD600 reference: median of DMSO wells 0.413, cell-free background 0.052
# [9] = arabinose 10000000 nM, raw OD600 reference: median of DMSO wells […], cell-free background 0.052
# [10] = arabinose induction (level): High, raw OD600 reference: median of DMSO wells […], cell-free background 0.041
# [11] = arabinose induction (level): Low, raw OD600 reference: median of DMSO wells 0.227, cell-free background 0.041
SMILES,growth [1],"growth [2, 6]","growth [2, 7]",growth [3],"growth [4, 8]","growth [4, 9]","growth [5, 10]","growth [5, 11]"
Cc1cc2cc3c(C)cc(=O)oc3c(C)c2o1 [Trioxsalen],0.253 ± 0.0068,0.454 ± 0.015,0.423 ± 0.0095,0.438 ± 0.0099,0.4096 ± 0.0037,0.324 ± 0.024,,
Nc1nc2c(ncn2COCCO)c(=O)[nH]1 [Acyclovir],0.255 ± 0.014,0.374 ± 0.016,0.416 ± 0.047,0.47 ± 0.04,0.413 ± 0.011,0.355 ± 0.029,,
CCN(CC)CCOCCOC(=O)C1(c2ccccc2)CCCC1 [Carbetapentane citrate],0.203 ± 0.0053,0.153 ± 0.017,0.294 ± 0.064,,0.41 ± 0.0084,0.288 ± 0.012,0.185 ± 0.021,0.199 ± 0.011
CCCCOc1cc(C(=O)OCCN(CC)CC)ccc1N [Benoxinate hydrochloride],0.206 ± 0.0046,0.27 ± 0.12,0.451 ± 0.059,,0.4124 ± 0.0014,0.33 ± 0.011,0.183 ± 0.016,0.21 ± 0.036
CCC(C)n1ncn(-c2ccc(N3CCN(c4ccc(OCC5COC(Cn6cncn6)(c6ccc(Cl)cc6Cl)O5)cc4)CC3)cc2)c1=O (stereo unspecified) [Itraconazole],0.25 ± 0.006,0.421 ± 0.0098,0.462 ± 0.049,,0.441 ± 0.027,0.368 ± 0.015,0.182 ± 0.035,0.217 ± 0.017
CN1CCC(=C2c3ccccc3C=Cc3ccccc32)CC1 [Cyproheptadine hydrochloride],0.145 ± 0.0056,0.15 ± 0.0059,0.186 ± 0.0032,0.452 ± 0.11,0.4129 ± 0.0017,0.276 ± 0.016,,
CCCCC1=NC2(CCCC2)C(=O)N1Cc1ccc(-c2ccccc2-c2nnn[nH]2)cc1 [Irbesartan],0.152 ± 0.0053,0.198 ± 0.03,0.21 ± 0.029,0.528 ± 0.12,0.346 ± 0.012,0.167 ± 0.014,0.204 ± 0.014,0.263 ± 0.048
CC1(C)S[C@@H]2[C@H](NC(=O)[C@H](NC(=O)N3CCNC3=O)c3ccccc3)C(=O)N2[C@H]1C(=O)O [Azlocillin sodium salt],0.238 ± 0.0043,0.31 ± 0.035,0.442 ± 0.025,0.631 ± 0.06,0.403 ± 0.017,0.361 ± 0.013,,
CC(=O)Oc1ccccc1C(=O)Oc1ccccc1C(=O)O [Acetylsalicylsalicylic acid],0.253 ± 0.0046,0.325 ± 0.1,0.421 ± 0.069,,0.4179 ± 0.0027,0.352 ± 0.023,0.19 ± 0.014,0.209 ± 0.0043
O=C(O)CN(CCN(CC(=O)O)CC(=O)O)CCN(CC(=O)O)CC(=O)O [Pentetic acid],0.049 ± 0.00062,0.115 ± 0.02,0.0868 ± 0.024,,0.0559 ± 0.0086,0.061 ± 0.001,0.0936 ± 0.0035,0.0709 ± 0.0042
CCn1cc(C(=O)O)c(=O)c2cc(F)c(N3CCNCC3)cc21 [Norfloxacin],0.04437 ± 0.00025,0.0546 ± 0.0041,0.0626 ± 0.0092,0.0524 ± 0.0022,0.0551 ± 0.002,0.05117 ± 0.00047,,
Oc1c(Cl)cc(Cl)c(Cl)c1Cc1c(O)c(Cl)cc(Cl)c1Cl [Hexachlorophene],0.0444 ± 0.00067,0.0582 ± 0.0021,0.0553 ± 0.004,0.05693 ± 0.00042,0.063 ± 0.0035,0.0602 ± 0.0016,,
CCN(CC)CCCC(C)Nc1c2ccc(Cl)cc2nc2ccc(OC)cc12 (stereo unspecified) [Quinacrine dihydrochloride hydrate],0.0702 ± 0.00072,0.0701 ± 0.0057,0.0679 ± 0.006,,0.421 ± 0.0083,0.222 ± 0.025,0.156 ± 0.022,0.0986 ± 0.073
C=C[C@H]1CN2CC[C@H]1C[C@@H]2[C@@H](O)c1ccnc2ccc(OC)cc12 [Quinidine hydrochloride monohydrate],0.22 ± 0.004,0.239 ± 0.04,0.412 ± 0.012,0.483 ± 0.07,0.4326 ± 0.004,0.356 ± 0.0089,0.198 ± 0.0064,0.229 ± 0.034
CCOCCn1c(N2CCCN(C)CC2)nc2ccccc21 [Emedastine],0.223 ± 0.007,0.291 ± 0.075,0.328 ± 0.058,,0.415 ± 0.012,0.337 ± 0.013,0.205 ± 0.018,0.211 ± 0.019
CC[C@H](c1ccc(O)cc1)[C@@H](CC)c1ccc(O)cc1 [Hexestrol],0.0495 ± 0.0091,0.0495 ± 0.0033,0.0486 ± 0.0013,0.054 ± 0.0093,0.0666 ± 0.025,0.05173 ± 0.0004,,
Clc1ccc(CO/N=C(\Cn2ccnc2)c2ccc(Cl)cc2Cl)c(Cl)c1 [Oxiconazole Nitrate],0.0527 ± 0.0022,0.0621 ± 0.001,0.0577 ± 0.0051,,0.095 ± 0.058,0.0891 ± 0.0035,,
CCOC(=O)OC(C)OC(=O)[C@@H]1N2C(=O)[C@@H](NC(=O)[C@H](N)c3ccccc3)[C@H]2SC1(C)C (stereo partly specified) [Bacampicillin hydrochloride],0.239 ± 0.011,0.237 ± 0.13,0.325 ± 0.034,,0.41 ± 0.0064,0.338 ± 0.017,0.185 ± 0.016,0.188 ± 0.0087
CCCc1nn(C)c2c(=O)[nH]c(-c3cc(S(=O)(=O)N4CCN(C)CC4)ccc3OCC)nc12 [Sildenafil],0.201 ± 0.016,0.233 ± 0.013,0.399 ± 0.035,0.456 ± 0.045,0.406 ± 0.0068,0.2931 ± 0.0018,,
C[C@@H](c1ncncc1F)[C@](O)(Cn1cncn1)c1ccc(F)cc1F [Voriconazole],0.214 ± 0.013,0.315 ± 0.062,0.285 ± 0.035,,0.412 ± 0.011,0.318 ± 0.012,0.169 ± 0.015,0.201 ± 0.013
N#Cc1ccc(C(c2ccc(C#N)cc2)n2cncn2)cc1 [Letrozole],0.2404 ± 0.0017,0.243 ± 0.06,0.356 ± 0.086,,0.394 ± 0.016,0.309 ± 0.016,0.213 ± 0.018,0.24 ± 0.032
CC(C)(C)C(=O)OCOC(=O)[C@@H]1N2C(=O)[C@@H](NC(=O)[C@H](N)c3ccccc3)[C@H]2SC1(C)C [Pivampicillin],0.26 ± 0.0055,0.376 ± 0.075,0.396 ± 0.018,0.555 ± 0.11,0.4 ± 0.012,0.379 ± 0.028,0.216 ± 0.058,0.24 ± 0.024
CN(C)CC/C=C1/c2ccccc2COc2ccc(CC(=O)O)cc21 [Olopatadine hydrochloride],0.2304 ± 0.0017,0.256 ± 0.056,0.328 ± 0.089,0.589 ± 0.097,0.425 ± 0.0062,0.361 ± 0.013,0.198 ± 0.011,0.233 ± 0.015
O=C(c1ccccc1)c1ccc2n1CCC2C(=O)O (stereo unspecified) [Ketorolac tromethamine],0.222 ± 0.0085,0.381 ± 0.035,0.331 ± 0.036,,0.384 ± 0.016,0.326 ± 0.0097,0.194 ± 0.02,0.216 ± 0.049
COc1cc(NC(C)CCCN)c2ncccc2c1 (stereo unspecified) [Primaquine diphosphate],0.0466 ± 0.00081,0.0857 ± 0.0065,0.0611 ± 0.0046,,0.38 ± 0.018,0.08 ± 0.024,0.122 ± 0.092,0.0664 ± 0.0032
Cc1ccc(N(CC2=NCCN2)c2cccc(O)c2)cc1 [Phentolamine hydrochloride],0.219 ± 0.0053,0.252 ± 0.065,0.377 ± 0.048,,0.411 ± 0.019,0.352 ± 0.026,0.193 ± 0.019,0.252 ± 0.024

# — the supplement of paper PMC9262897, “Low-cost anti-mycobacterial drug discovery using engineered E. coli” (Nature Communications, 2022)
